Results reported in PubChem BioAssay (NCATS).
Results filed as inconclusive are left out. Entries that show only a call come without a potency. Calls of active or inactive are those of the source. Calls come from the whole dose curve; as a rule, active = well fitted inhibition curve with a large enough effect; inconclusive = small, poorly fitted or top-dose-only effect; inactive = no such curve, though single readings can be large or run the other way.

Test system: Zika virus NS2B-NS3 protease (linked construct)
Assay: Primary screen NINDS Rhodamine qHTS for Zika virus inhibitors (AID 1347160); note: nearly all actives have a fitted effect of over 55% in size
Settings: purified NS2B-NS3 protease, Rhodamine110 substrate fluorescence; series mostly up to 57.1 µM
Outline: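 Each compound, titrated, sat 15 min with 25 nM linked protease before 1.5 microM Rhodamine110 substrate went in. Fluorescence gain over the next 15 min, in pH 8.0 Tris with Tween 20, gave Hill-fitted curves.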

Question: For `CCOc1ccc(S(=O)(=O)N2CCCCCC2)c2ccccc12`, which Potency is on record?
Answer: inactive

Question: `Cn1ccc(NC(=O)c2cc(Oc3ccc(C(=O)N4CCC4)c(F)c3)c3c(c2)OC(C)(C)C3)n1` was tested. Which Potency did it give?
Answer: inactive

Question: With `Cc1nc(Nc2ccc(F)cc2)nc(N2CCc3ccccc3C2C)c1C` (stereo not given) as the molecule, how does the Potency read?
Answer: inactive

Question: How did the Potency turn out when `O=C1NC(=O)C(c2cnc3ccccn23)=C1c1cn2c3c(cc(F)cc13)CN(C(=O)N1CCCCC1)CC2` was run?
Answer: inactive

Question: For `C/C=C(/C)C(=O)OC1CC(C)(C)CC2C3=CCC4C5(C)CCC(O[C@@H]6O[C@H](C(=O)O)[C@@H](O)[C@H](O)[C@H]6O[C@@H]6O[C@H](CO)[C@H](O)[C@H](O[C@@H]7OC[C@H](O)[C@H](O)[C@H]7O[C@@H]7O[C@H](CO)[C@@H](O)[C@H](O)[C@H]7O)[C@H]6O)C(C)(C)C5CCC4(C)C3(C)C(O)C(O)C12CO` (stereo not given in full), which outcome is on record?
Answer: inactive [at 10.7 µM]
